Screens from PubChem.
Sfp PPTase inh: blocks B. subtilis Sfp PPTase activity | Q9F4F7 | Biochemical Sfp PPTase activity, qHTS | Potency, µM, without a hit: largest response in the series, negative = inhibition, hits mostly inhibitors | 310,000 tested, 3.5% active;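 further: the enzyme is Sfp with the accession as filed and its product quenches rhodamine fluorescence; potency means the concentration at half of the fitted maximal effect; 0% = enzyme reaction without inhibitor and -100% = no enzyme wells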
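Fluorescence-quenching assay: 15 nM Sfp-PPTase preincubated 15 min at room temperature with compound, then 5 uM rhodamine-CoA and 12.5 uM BHQ-2-labelled YbbR peptide added. Fluorescence (ex 525/em 598 nm) read at start and after 30 min; difference gives rate.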
FBPA coupling cs: counter-screen for Giardia aldolase inhibitors: coupling enzyme system; activity change, negative = inhibition, % at 58.2 µM, hits read low; coupling enzyme system counterscreen, AmpLite Red fluorescence; 290,000 tested, 0.67% active; AID 2472; in the data active means activity change below about -30%
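Counterscreen lacking aldolase: glyceraldehyde-3-phosphate coupling-enzyme reagent preincubated 10 min at RT with compound (at 57.5 uM final), then substrate/coupling system with AmpLite Red added; fluorescence read at 525/598 nm after 20 min RT.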
ELG1 DNA repair: inhibitors of ELG1-dependent DNA repair in HEK293T cells. HEK293T ELG1-luciferase reporter, luminescence, 16 h; DNA damage induced by 5-fluorouridine. Potency, µM (top dose mostly 46.1 µM), for inactives: top-dose activity change, negative = inhibition, actives largely listed as inhibitors. 330,000 tested, 2.3% active; further: potency means the concentration at half of the fitted maximal effect; nearly all actives have a fitted effect of over 55% in size
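Overnight (16 hr) co-exposure of 2,000 cells/well to 5-fluorouridine and compound at 37 °C preceded detection. Luciferase was quantified via ONE-Glo luminescence; loss of signal denotes inhibition.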
Giardia kill: kills Giardia lamblia | AID 540267 | 340,000 tested, 0.15% active | Giardia lamblia trophozoite viability | activity change, % at 7.66 µM, hits read low; in the data active means activity change below about -80%; inconclusive means between about -30% and that limit;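 further: parasites exposed to compound for two days anaerobically before the ATP read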
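Luminescent ATP signal served as the viability read-out, measured 15-30 min after adding ATP detection reagent to trophozoites that had been incubated with compounds for 48 hrs at 37 deg C anaerobically at 100 cells/well.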
ELG1 FLuc counter: luciferase inhibition in cell-free luciferin readout for ELG1 hits. shares compounds with ELG1 DNA repair. cell-free firefly luciferase luminescence counter-screen, ViewLux. Potency, µM (series often up to 46.1 µM), for inactives: top-dose activity change, negative = inhibition, most hits filed as inhibitors. 350 tested, 3% active. AID 624247; further: potency means the concentration at half of the fitted maximal effect
ELG1-Luc inh: inhibits ELG1-dependent DNA repair in HEK293T cells, confirmed; AID 624248; shares compounds with ELG1 DNA repair; 670 tested, 68% active; Potency, µM (doses to about 46.1 µM), without a hit: at the top dose activity change, negative = inhibition, hits mostly inhibitors; HEK293T ELG1-luciferase levels, luminescence; cells co-treated with 5-fluorouridine; further: potency means the concentration at half of the fitted maximal effect; nearly all actives have a fitted effect of over 55% in size
Target sequence (Q96QE3 whole entry, looked up): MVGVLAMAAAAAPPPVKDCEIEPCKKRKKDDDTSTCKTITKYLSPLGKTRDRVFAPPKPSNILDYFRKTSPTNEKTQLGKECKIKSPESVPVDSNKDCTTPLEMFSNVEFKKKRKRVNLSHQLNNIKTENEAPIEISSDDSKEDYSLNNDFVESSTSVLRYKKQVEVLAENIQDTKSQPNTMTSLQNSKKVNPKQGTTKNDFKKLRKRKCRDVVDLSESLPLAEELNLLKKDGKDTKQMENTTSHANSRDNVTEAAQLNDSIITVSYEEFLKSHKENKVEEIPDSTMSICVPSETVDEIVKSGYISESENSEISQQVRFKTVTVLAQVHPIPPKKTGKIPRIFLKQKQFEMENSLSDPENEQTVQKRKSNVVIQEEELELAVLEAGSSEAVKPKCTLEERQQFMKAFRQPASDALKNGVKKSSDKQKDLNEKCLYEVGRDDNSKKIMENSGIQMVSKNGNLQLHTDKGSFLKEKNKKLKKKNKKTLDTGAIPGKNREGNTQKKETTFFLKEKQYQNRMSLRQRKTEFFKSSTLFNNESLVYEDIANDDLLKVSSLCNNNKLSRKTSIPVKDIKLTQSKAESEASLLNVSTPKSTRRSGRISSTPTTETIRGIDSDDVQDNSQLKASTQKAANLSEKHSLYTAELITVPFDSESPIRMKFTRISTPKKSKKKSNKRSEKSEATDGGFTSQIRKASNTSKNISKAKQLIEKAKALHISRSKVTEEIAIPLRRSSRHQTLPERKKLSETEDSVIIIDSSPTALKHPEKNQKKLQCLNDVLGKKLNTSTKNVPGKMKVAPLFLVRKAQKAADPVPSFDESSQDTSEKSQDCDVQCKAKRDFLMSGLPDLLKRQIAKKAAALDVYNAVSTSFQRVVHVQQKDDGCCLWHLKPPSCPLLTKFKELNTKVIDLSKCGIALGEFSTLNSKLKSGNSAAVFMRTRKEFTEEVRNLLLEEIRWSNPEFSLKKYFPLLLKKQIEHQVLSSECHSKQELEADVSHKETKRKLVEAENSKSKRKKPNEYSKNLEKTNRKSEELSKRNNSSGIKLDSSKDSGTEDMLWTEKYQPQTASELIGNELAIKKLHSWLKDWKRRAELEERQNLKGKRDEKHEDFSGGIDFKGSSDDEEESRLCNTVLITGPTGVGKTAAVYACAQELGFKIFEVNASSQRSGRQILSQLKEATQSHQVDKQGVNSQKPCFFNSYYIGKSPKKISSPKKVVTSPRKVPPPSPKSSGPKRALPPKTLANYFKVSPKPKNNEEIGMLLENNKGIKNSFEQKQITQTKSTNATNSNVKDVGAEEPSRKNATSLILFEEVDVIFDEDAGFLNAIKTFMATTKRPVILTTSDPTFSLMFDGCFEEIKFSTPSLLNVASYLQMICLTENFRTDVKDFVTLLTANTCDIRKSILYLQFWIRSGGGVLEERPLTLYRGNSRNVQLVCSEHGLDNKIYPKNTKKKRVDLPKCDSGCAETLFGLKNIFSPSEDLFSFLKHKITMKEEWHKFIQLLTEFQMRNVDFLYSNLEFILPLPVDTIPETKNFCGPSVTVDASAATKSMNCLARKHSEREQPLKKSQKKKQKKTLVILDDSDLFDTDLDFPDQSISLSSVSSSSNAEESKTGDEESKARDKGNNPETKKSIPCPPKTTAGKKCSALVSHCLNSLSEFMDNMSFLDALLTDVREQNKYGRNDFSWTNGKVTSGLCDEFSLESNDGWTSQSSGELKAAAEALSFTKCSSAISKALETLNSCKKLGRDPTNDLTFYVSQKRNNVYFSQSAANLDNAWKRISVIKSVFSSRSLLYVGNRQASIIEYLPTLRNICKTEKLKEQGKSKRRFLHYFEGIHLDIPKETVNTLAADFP
ELG1-Luc MMS: MMS-stimulated human ELG1 repair inhibition, confirmed. shares compounds with ELG1 DNA repair. HEK293T luciferase-tagged ELG1 level, MMS stimulated. Potency, µM (top dose mostly 46.1 µM), inactives show at the highest dose activity change, negative = inhibition, hits mostly inhibitors. 670 tested, 53% active. AID 624249; further: potency means the concentration at half of the fitted maximal effect; nearly all actives have a fitted effect of over 60% in size
ELG1 5-FU: confirmation of ELG1 repair inhibitors: viability with 5FU. shares compounds with ELG1 DNA repair. cell viability with 5-FU, ELG1-dependent repair. Potency, µM (top dose mostly 46.1 µM), inactives show at the highest dose activity change, negative = viability loss, usual class: cytotoxic. 670 tested, under 10 active. AID 624250;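 further: ELG1-luc HEK293T cells cotreated with 5-fluorouridine at 10 µM final; potency means the concentration at half of the fitted maximal effect; viability measured 16 h after compound addition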
ELG1 MMS cell: confirmation of ELG1 repair inhibitors: viability with MMS | shares compounds with ELG1 DNA repair | Potency, µM (highest dose often 46.1 µM), without a hit: at the highest dose activity change, negative = viability loss, hits mostly cytotoxic | 670 tested, 33% active | Cell viability with MMS, ELG1-dependent DNA repair | AID 624251;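 further: ELG1-luc HEK293T cells co-treated with 10 µM MMS; potency means the concentration at half of the fitted maximal effect; viability read 16 h after compound addition; nearly all actives have a fitted effect of over 60% in size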
Cell viab unstim: unstimulated viability counter-screen for ELG1 repair hits. shares compounds with ELG1 DNA repair. cell viability counter-screen, unstimulated, luminescence. Potency, µM (series often up to 45.9 µM), inactives show at the top dose activity change, negative = loss of viability, usual class: cytotoxic. 900 tested, 8% active;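 further: potency means the concentration at half of the fitted maximal effect; compound exposure lasted 16 hours before reading; nearly all actives have a fitted effect of over 55% in size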
FLuc biochem: firefly luciferase inhibition counter-screen; shares compounds with ELG1 DNA repair; purified firefly luciferase, luminescence counter-screen; Potency, µM (titrated, usually from 57.5 µM), without a hit: top-dose activity, negative = inhibition, most hits filed as inhibitors; 350 tested, 10% active; AID 624253; further: potency means the concentration at half of the fitted maximal effect
Active calls of the source: *; ? = inconclusive; nt = not tested or not shown. An excerpt weighted towards active compounds, which were near 5.5% of everything screened. Unless noted, the call rests on the fitted dose curve; in most records, active means well fitted curve in the direction sought with a large enough effect; inconclusive means small, poorly fitted or top-dose-only effect, or another doubt; inactive means no such curve, though single readings can be large; an effect the other way counts as inactive or inconclusive. Unless noted, on the % scale 0 is the no-effect control and ±100 the full control effect.

SMILES	Sfp PPTase inh	FBPA coupling cs	ELG1 DNA repair	Giardia kill	ELG1 FLuc counter	ELG1-Luc inh	ELG1-Luc MMS	ELG1 5-FU	ELG1 MMS cell	Cell viab unstim	FLuc biochem
CCC(C)C(NC(=O)CCCNC(=O)CCC(=O)OC1O[C@H]2OC3(C)CC[C@H]4[C@H](C)CCC(C1C)C24OO3)C(=O)O (stereo partly specified)	18.7%	2.8	0.58µM*	nt	-12.2%	?	?	-5.8%	-3.7%	?	-2.6%
CCOP(=S)(OCC)OCCSCC	-9.9%	2.7	nt	nt	nt	nt	nt	nt	nt	nt	nt
COc1ccc(-n2c(/C=C/c3ccc(O)cc3)nc3ccccc3c2=O)cc1	-3.8%	-0.3	?	-22.5	nt	nt	nt	nt	nt	nt	nt
CCCCCCC(=O)O[C@H]1CC[C@H]2[C@@H]3CCC4CC(=O)C=C(C)[C@]4(C)[C@H]3CC[C@]12C (stereo partly specified)	-27.4%	nt	nt	nt	nt	nt	nt	nt	nt	nt	nt
CCCCCC1C(=O)O[C@H](C)[C@@H](NC(=O)c2cccc(NC=O)c2O)C(=O)OC(C)C1OC(=O)CC(C)C (stereo partly specified)	17.1%	2.7	nt	nt	4.0%	34.8%	0.0141µM*	-21.5%	0.0141µM*	?	0.2%
CN[C@@H]1C[C@@]2(C)O[C@@H]([C@@H]1OC)n1c3ccccc3c3c4c(c5c6ccccc6n2c5c31)C(=O)NC4	-20.2%	nt	nt	nt	0.706µM*	0.5µM*	0.315µM*	11.2µM*	0.997µM*	5µM*	0.7%
CCCCCc1cc(O)c2c(c1)OC(C)(C)C1CC=C(C)CC21 (stereo unspecified)	16.4%	nt	nt	nt	nt	nt	nt	nt	nt	nt	nt
NC(=O)c1ncn([C@H]2O[C@@H](CO)[C@@H](O)[C@@H]2O)n1	22.2%	1.3	nt	nt	nt	nt	nt	nt	nt	nt	nt
CCC1OC2(C)C(O)C(/C=C/C=C/C=C/c3oc(=O)cc(OC)c3C)OC1(C)C2OC(C)=O (stereo unspecified)	-17.1%	1.8	nt	nt	?	2.23µM*	0.199µM*	-0.5%	0.158µM*	?	-9.5%
CC1(C)Cc2c(c(N3CCOCC3)nc3sc4c(NCc5ccccc5)nnnc4c23)CS1	0.8%	-0.9	13µM*	-8.6	4.0%	2.5µM*	15.0%	?	-1.6%	-12.7%	-14.2%
CC(C)(C)OC(=O)NCc1ccc(CNC(=O)c2nc[nH]c2C(=O)NCc2ccc(CNC(=O)OC(C)(C)C)cc2)cc1	nt	nt	2.91µM*	-3.0	nt	4.99µM*	?	6.9%	9.2%	?	nt
COC(=O)[C@@]1(OC)C[C@@H]2O[C@@]1(C)n1c3ccccc3c3c4c(c5c6ccccc6n2c5c31)C(=O)N(C)C4	9.7%	4.4	nt	nt	nt	nt	nt	nt	nt	nt	nt
CN1CCC2(CC1)NC(=O)c1ccccc1N2	-6.3%	1.0	9.4%	17.9	nt	nt	nt	nt	nt	nt	nt
O=C(Nc1cc(C(F)(F)F)cc(C(F)(F)F)c1)c1cc(Cl)ccc1O	3.8%	-8.6	nt	nt	?	0.706µM*	0.354µM*	?	0.397µM*	?	-8.7%
C[C@@H]1O[C@@H](O[C@H]2C[C@@H](O)[C@]3(CO)[C@H]4[C@H](O)C[C@]5(C)[C@@H](C6COC(=O)C6)CC[C@]5(O)[C@@H]4CC[C@]3(O)C2)[C@H](O)[C@H](O)[C@H]1O (stereo partly specified)	17.9%	2.0	1.46µM*	2.7	?	2.5µM*	1.58µM*	?	3.15µM*	?	3.0%
CC1=C2C(=O)C3C(CC=C4C[C@@H](O)CC[C@@]43C)[C@@H]2CC[C@]12O[C@@H]1C[C@H](C)CN[C@H]1C2C (stereo partly specified)	3.8%	0.2	nt	nt	nt	nt	nt	nt	nt	nt	nt
CCOC(=O)c1cccc(NS(=O)(=O)c2ccc(NC(C)=O)cc2)c1	-21.8%	5.4	4.61µM*	-3.0	nt	12.5µM*	9.96µM*	-9.2%	11.2µM*	?	nt
CC(=O)CC(c1ccccc1)c1c(O)c2ccc(O)cc2oc1=O (stereo unspecified)	-14.1%	8.0	nt	nt	nt	nt	nt	nt	nt	nt	nt
NNC(=O)c1nc[nH]c1C(=O)Nc1ccc(Cl)cc1C(=O)c1ccccc1	10.8%	-0.1	-1.2%	-8.3	nt	nt	nt	nt	nt	nt	nt
COc1ccc2c(c1)[nH]c1c(C)nccc12	16.4%	-3.4	2µM*	1.0	nt	2.81µM*	11.2µM*	9.3%	?	-14.3%	nt
C[C@@]12CC(c3ccoc3)OC(=O)C1CC[C@@]1(C)C2C2C=C[C@@]1(O)C(=O)O2 (stereo partly specified)	15.0%	2.4	nt	nt	nt	nt	nt	nt	nt	nt	nt
CC(=O)c1c(C)n(C2CCCCC2)c2ccc(O)cc12	11.0%	1.2	?	-5.9	nt	1.25µM*	?	1.3%	8.9%	?	nt
COc1ccccc1OP(=O)(Nc1cccnc1)Oc1ccccc1OC	10.2%	-2.0	2.31µM*	10.1	nt	11.2µM*	7.91µM*	8.4%	-16.1%	?	nt
NC(=S)c1cn(C2OC(CO)C(O)C2O)c2ncnc(N)c12 (stereo unspecified)	7.94µM*	1.1	0.411µM*	-18.1	?	0.158µM*	0.315µM*	-2.8%	1.99µM*	?	-0.1%
CNC(=O)OCC[N+](C)(C)C	-3.7%	nt	nt	nt	nt	nt	nt	nt	nt	nt	nt
CC(=O)OC[C@]12CCC(C)=C[C@H]1O[C@@H]1[C@H](O)[C@@H](OC(C)=O)[C@@]2(C)[C@]12CO2	18.1%	3.2	0.0183µM*	?	?	0.0281µM*	0.0177µM*	-0.2%	0.0445µM*	?	-5.2%
COC(=O)[C@@H]1C[C@H]2CC[C@H](O)C[C@H]2N1CC1CC1	1.8%	0.6	nt	nt	nt	nt	nt	nt	nt	nt	nt
C/C(=C\[C@@H](N)C(=O)O)CP(=O)(O)O	12.2%	-0.9	nt	nt	nt	nt	nt	nt	nt	nt	nt
